Reference: PubChem BioAssay (EPA / NIEHS)
Calls of active or inactive are those of the source. The calls were made as follows: active = hit-call score of the fitted dose curve at least 0.9, where 1 is the maximum; inactive = score below 0.9.

What was measured:
[1] = read-out: Interleukin-1 alpha (IL1a), IL1A (gene 3552); assay: BSK_KF3CT_IL1a: BioMAP Diversity Plus: KF3CT Assay for Interleukin-1 alpha (IL1a) Biomarker Activity (AID 2283070); conditions: primary human keratinocytes with fibroblasts; actives raise or lower the signal
How it was run: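 Primary skin co-culture (keratinocytes, foreskin fibroblasts), 24 h exposure; ELISA for IL-1a; bidirectional curve fit vs DMSO.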

[2] = read-out: Transforming growth factor beta 1 (TGFb1), TGFB1 (gene 7040); assay: BSK_KF3CT_TGFb1: BioMAP Diversity Plus: KF3CT Assay for Transforming growth factor beta 1 (TGFb1) Biomarker Activity (AID 2283072); conditions: primary human keratinocytes with fibroblasts; actives raise or lower the signal
How it was run: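 KF3CT co-culture (keratinocytes + fibroblasts), 24 h exposure → TGF-b1 ELISA → bidirectional fit, DMSO = baseline. Parallel SRB total-protein staining (0.1% SRB, 10% TCA fixation, 560 nm) for cytotoxicity.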

[3] = read-out: C-C motif chemokine 2 (Homo sapiens) (UniProt P13500); assay: BSK_KF3CT_MCP1: BioMAP Diversity Plus: KF3CT Assay for Monocyte Chemoattractant Protein 1 (MCP1/CCL2) Biomarker Activity (AID 2283073); conditions: primary human keratinocytes with fibroblasts; actives raise or lower the signal
How it was run: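 Biomarker MCP-1 is measured by ELISA in primary human keratinocytes co-cultured with foreskin fibroblasts, 24 h after chemical treatment; DMSO serves as the negative control and activity baseline.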

[4] = read-out: Matrix Metallopeptidase 9 (MMP9), MMP9 (gene 4318); assay: BSK_KF3CT_MMP9: BioMAP Diversity Plus: KF3CT Assay for Matrix Metallopeptidase 9 (MMP9) Biomarker Activity (AID 2283074); conditions: primary human keratinocytes with fibroblasts; actives raise or lower the signal;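 as to AC50: MMP9 protein level quantified by ELISA in the co-culture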
How it was run: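 ELISA read-out of MMP-9 at 24 h post-dosing in a co-culture of human skin keratinocytes and foreskin fibroblasts. Gain or loss of signal was fitted in both directions against DMSO.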

[5] = read-out: urokinase plasminogen activator (uPA), PLAU (gene 5328); assay: BSK_KF3CT_uPA: BioMAP Diversity Plus: KF3CT Assay for urokinase plasminogen activator (uPA) Biomarker Activity (AID 2283075); conditions: primary human keratinocytes with fibroblasts; actives raise or lower the signal
How it was run: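 Skin co-culture (keratinocytes + foreskin fibroblasts), human primary; 24 h post-dose; uPA by ELISA; gain/loss fit vs DMSO baseline.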

CD40, CD40 (gene 958) [6] = assay: BSK_LPS_CD40: BioMAP Diversity Plus: LPS Assay for CD40 Biomarker Activity (AID 2283076); conditions: primary human HUVEC with PBMC; actives raise or lower the signal
How it was run: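 Using a multiplexed primary human co-culture (umbilical vein endothelium plus PBMC), CD40 was read by ELISA 24 h after dosing, with cytotoxicity tracked by sulforhodamine B staining of parallel cultures and activity fitted bidirectionally versus DMSO.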

[7] = read-out: Interleukin-8 (IL8), CXCL8 (gene 3576); assay: BSK_LPS_IL8: BioMAP Diversity Plus: LPS Assay for Interleukin-8 (IL8) Biomarker Activity (AID 2283078); conditions: primary human HUVEC with PBMC; actives raise or lower the signal
How it was run: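 In this LPS system, chemical-treated human umbilical vein endothelium/PBMC co-cultures were harvested at 24 h for IL-8 ELISA.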

[8] = BSK_LPS_SRB: Viability Assessment in the BioMAP Diversity Plus: LPS Assay (AID 2283079); conditions: primary human HUVEC with PBMC;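 also: total protein by sulforhodamine B absorbance as a cytotoxicity measure; measured one day after compound addition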
How it was run: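 Cytotoxicity endpoint in human endothelial–PBMC co-culture: 24 h exposure, then SRB (0.1%) staining, 560 nm read.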

[9] = read-out: Interleukin-1 alpha (IL1a), IL1A (gene 3552); assay: BSK_LPS_IL1a: BioMAP Diversity Plus: LPS Assay for Interleukin-1 alpha (IL1a) Biomarker Activity (AID 2283080); conditions: primary human HUVEC with PBMC; actives raise or lower the signal
How it was run: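 Primary human HUVEC and PBMC co-culture stimulated with LPS is dosed and harvested at 24 h. Both increases and decreases in ELISA-measured IL-1a are scored relative to DMSO.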

[10] = read-out: Monocyte Chemoattractant Protein-1 (MCP1), CCL2 (gene 6347); assay: BSK_LPS_MCP1: BioMAP Diversity Plus: LPS Assay for Monocyte Chemoattractant Protein-1 (MCP1) Biomarker Activity (AID 2283081); conditions: primary human HUVEC with PBMC; actives raise or lower the signal;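 as to AC50: secreted MCP-1 protein quantified by ELISA in culture supernatant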
How it was run: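 Values derive from bidirectional fitting against DMSO of ELISA-measured MCP-1 in a human primary endothelial and mononuclear cell co-culture, 24 h after chemical addition under LPS activation.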

[11] = BSK_LPS_PGE2: BioMAP Diversity Plus: LPS Assay for Prostaglandin E2 (PGE2) Biomarker Activity (AID 2283082); conditions: primary human HUVEC with PBMC; actives raise or lower the signal;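 as to AC50: secreted prostaglandin E2 measured by ELISA in LPS-stimulated co-culture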
How it was run: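 Compounds were added to the LPS co-culture of endothelium and PBMC, and PGE2 was measured by ELISA after 24 h. Responses in either direction were fitted with DMSO as baseline.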

[12] = read-out: Macrophage colony-stimulating factor (MCSF), CSF1 (gene 1435); assay: BSK_LPS_MCSF: BioMAP Diversity Plus: LPS Assay for Macrophage colony-stimulating factor (MCSF) Biomarker Activity (AID 2283083); conditions: primary human HUVEC with PBMC; actives raise or lower the signal
How it was run: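 Bidirectional fit versus DMSO of ELISA-measured M-CSF in co-cultured human umbilical vein endothelial cells and PBMC, sampled 24 h after dosing.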

[13] = read-out: Tissue Factor, F3 (gene 2152); assay: BSK_LPS_TissueFactor: BioMAP Diversity Plus: LPS Assay for Tissue Factor Biomarker Activity (AID 2283084); conditions: primary human HUVEC with PBMC; actives raise or lower the signal
How it was run: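 Read-out: CD142 ELISA, 24 h. System: LPS-driven human endothelial/PBMC co-culture. Analysis: up- or down-signal fitted against DMSO.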

[14] = read-out: Tumor necrosis factor (Homo sapiens) (UniProt P01375); assay: BSK_LPS_TNFa: BioMAP Diversity Plus: LPS Assay for Tumour Necrosis Factor alpha (TNFa) Biomarker Activity (AID 2283085); conditions: primary human HUVEC with PBMC; actives raise or lower the signal;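 as to AC50: TNFa protein level quantified by ELISA in the co-culture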
How it was run: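 Cells (umbilical vein endothelium plus peripheral blood mononuclear cells) were dosed with chemical, incubated 24 h, then TNFa was quantified by ELISA; values derive from bidirectional fitting with DMSO as baseline.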

[15] = read-out: Vascular cell adhesion molecule 1 (VCAM1), VCAM1 (gene 7412); assay: BSK_LPS_VCAM1: BioMAP Diversity Plus: LPS Assay for Vascular cell adhesion molecule 1 (VCAM1) Biomarker Activity (AID 2283086); conditions: primary human HUVEC with PBMC; actives raise or lower the signal
How it was run: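 Cells are dosed in an LPS-stimulated endothelial/mononuclear co-culture and, after 24 h, VCAM-1 is quantified by ELISA. Activity in either direction is fitted relative to the DMSO negative control.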

CD40, CD40 (gene 958) [16] = assay: BSK_SAg_CD40: BioMAP Diversity Plus: SAg Assay for CD40 Biomarker Activity (AID 2283088); conditions: primary human HUVEC with PBMC; actives raise or lower the signal
How it was run: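 Endpoint derived by fitting increases or decreases versus DMSO controls. CD40 is detected by fluorescence ELISA in a human vascular co-culture of endothelium and PBMC at 24 h.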

CD69, CD69 (gene 969) = assay: BSK_SAg_CD69: BioMAP Diversity Plus: SAg Assay for CD69 Biomarker Activity (AID 2283089); conditions: primary human HUVEC with PBMC; actives raise or lower the signal
How it was run: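 Primary human vascular co-culture (umbilical vein endothelium with peripheral blood mononuclear cells) exposed to test chemical for 24 h. CD69 levels quantified by fluorescence ELISA; DMSO served as negative control for bidirectional fitting.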

CD38, CD38 (gene 952) = assay: BSK_SAg_CD38: BioMAP Diversity Plus: SAg Assay for CD38 Biomarker Activity (AID 2283087); conditions: primary human HUVEC with PBMC; actives raise or lower the signal
How it was run: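 CD38 quantified by ELISA (fluorescence) in a superantigen-activated endothelial cell–PBMC co-culture at 24 h post-dose. Activity fitted in both directions relative to DMSO; parallel SRB and Alamar Blue cytotoxicity read-outs.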

Measured: AC50

Chain of Tumor necrosis factor (Homo sapiens) (P01375 whole entry, looked up): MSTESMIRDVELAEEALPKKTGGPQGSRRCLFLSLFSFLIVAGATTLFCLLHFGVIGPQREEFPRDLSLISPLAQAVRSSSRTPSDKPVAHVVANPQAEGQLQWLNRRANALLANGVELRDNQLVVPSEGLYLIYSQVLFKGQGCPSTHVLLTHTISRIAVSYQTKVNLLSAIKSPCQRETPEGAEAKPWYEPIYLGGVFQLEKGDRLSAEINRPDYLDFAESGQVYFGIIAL

Oc1ccc(/C=C/c2cc(O)cc(O)c2)cc1
active: [1] 3.97 µM | [3] 20 µM | [4] 16 µM | [8] 20 µM | [10] 20 µM | [11] 2.5 µM
not listed: CD38, CD38 (gene 952)
inactive: all other assays above

CC(CCC(=O)O)(c1ccc(O)cc1)c1ccc(O)cc1
not listed: [2] | [15] | CD38, CD38 (gene 952)
inactive: all other assays above

C1CNCCN1
not listed: [15] | CD38, CD38 (gene 952)
inactive: all other assays above

CC=C(C)C(C)=O
not listed: [15] | CD38, CD38 (gene 952)
inactive: all other assays above

CC(C)c1cccc(C(C)C)c1N
inactive: all assays above

C=CC(=O)NCOCCCC
active: [14] 20 µM
not listed: CD38, CD38 (gene 952)
inactive: all other assays above

CC(Cl)COP(=O)(OCC(C)Cl)OCC(C)Cl (stereo unspecified)
active: [14] 1.31 µM
not listed: CD38, CD38 (gene 952)
inactive: all other assays above
